# The sample as a whole holds a higher share of the strongest signals than the screen did.
# B1: AT1G15820(NC) (Arabidopsis thaliana) (protein)
# chain: MAMAVSGAVLSGLGSSFLTGGKRGATALASGVGDAIAPFSFGSLLGTQLLLMGWVESKRWVDFFNPDSQSVEWATPWSKTAENFANYTGDQGYPGGRFFDPLGLAGKNRDGVYEPDFEKLERLKLAEIKHSRLAMVAMLIFYFEAGQGKTPLGALGL
# Columns and labels:
# Experiment in all cases: glycan array binding signal (z-score within array); higher = stronger binding
# Settings in all cases: glycan notation: IUPAC condensed, linker removed
# [1] = molecular target: Gal(b1-4)GlcNAc(b1-3)Gal(b1-4)GlcNAc(b1-3)[Gal(b1-4)GlcNAc(b1-3)Gal(b1-4)GlcNAc(b1-6)]GalNAc
# Summary of the method: (§1)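 Arrays were curated from the Consortium for Functional Glycomics database, 3228 in total, and kept only where the protein sequence was available. Binding is expressed as a within-array Z-score. This score was averaged across arrays of the same protein sequence at different concentrations or buffers and across linkers, and negative values can be read as non-binding.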
# GalNAc(b1-3)GlcNAc = molecular target: GalNAc(b1-3)GlcNAc
# Summary of the method: as §1
# GalNAc(b1-4)GlcNAc = molecular target: GalNAc(b1-4)GlcNAc
# Summary of the method: as §1
# [2] = molecular target: GalNAc(b1-4)GlcNAc(b1-2)Man
# Summary of the method: as §1
# [3] = molecular target: GlcNAc(a1-4)Gal(b1-4)GlcNAc(b1-3)Gal(b1-4)GlcNAc(b1-3)Gal(b1-4)GlcNAc
# Summary of the method: as §1
# [4] = molecular target: GlcNAc(a1-6)Gal(b1-4)GlcNAc
# Summary of the method: as §1
# [5] = molecular target: GlcNAc(b1-3)Gal(b1-4)GlcNAc(b1-2)[GlcNAc(b1-3)Gal(b1-4)GlcNAc(b1-6)]Man(a1-6)[GlcNAc(b1-3)Gal(b1-4)GlcNAc(b1-2)Man(a1-3)]Man(b1-4)GlcNAc(b1-4)GlcNAc
# Summary of the method: as §1
# [6] = molecular target: GlcNAc(b1-3)Gal(b1-4)GlcNAc(b1-3)Gal(b1-4)GlcNAc(b1-2)Man(a1-3)[GlcNAc(b1-3)Gal(b1-4)GlcNAc(b1-3)Gal(b1-4)GlcNAc(b1-2)Man(a1-6)]Man(b1-4)GlcNAc(b1-4)[Fuc(a1-6)]GlcNAc
# Summary of the method: as §1
# [7] = molecular target: GlcNAc(b1-4)Gal(b1-4)GlcNAc
# Summary of the method: as §1
# GlcNAc(b1-4)GlcNAc = molecular target: GlcNAc(b1-4)GlcNAc
# Summary of the method: as §1
# [8] = molecular target: GlcNAc(b1-4)GlcNAc(b1-4)GlcNAc(b1-4)GlcNAc(b1-4)GlcNAc
# Summary of the method: as §1
# [9] = molecular target: Neu5Ac(a2-3)Gal(b1-3)GalNAc(b1-4)[Neu5Ac(a2-3)]Gal(b1-4)Glc
# Summary of the method: as §1
# [10] = molecular target: Neu5Ac(a2-3)Gal(b1-3)[Fuc(a1-4)]GlcNAc(b1-3)Gal(b1-3)[Fuc(a1-4)]GlcNAc
# Summary of the method: as §1
# [11] = molecular target: Neu5Ac(a2-3)Gal(b1-4)GlcNAc(b1-2)Man(a1-3)[Neu5Ac(a2-3)Gal(b1-4)GlcNAc(b1-2)Man(a1-6)]Man(b1-4)GlcNAc(b1-4)[Fuc(a1-6)]GlcNAc
# Summary of the method: as §1
# [12] = molecular target: Neu5Ac(a2-3)Gal(b1-4)GlcNAc6S
# Summary of the method: as §1
# [13] = molecular target: Neu5Ac(a2-3)[GalNAc(b1-4)]Gal(b1-4)GlcNAc
# Summary of the method: as §1
# Neu5Ac(a2-6)Gal(b1-4)Glc = molecular target: Neu5Ac(a2-6)Gal(b1-4)Glc
# Summary of the method: as §1
# [14] = molecular target: Neu5Ac(a2-6)Gal(b1-4)GlcNAc
# Summary of the method: as §1
# [15] = molecular target: Neu5Ac(a2-6)Gal(b1-4)GlcNAc(b1-2)Man(a1-3)[GlcNAc(b1-2)Man(a1-6)]Man(b1-4)GlcNAc(b1-4)GlcNAc
# Summary of the method: as §1
# [16] = molecular target: Neu5Ac(a2-6)Gal(b1-4)GlcNAc(b1-2)Man(a1-3)[Neu5Ac(a2-6)Gal(b1-4)GlcNAc(b1-2)Man(a1-6)]Man(b1-4)GlcNAc(b1-4)[Fuc(a1-6)]GlcNAc
# Summary of the method: as §1
# [17] = molecular target: Neu5Ac(a2-6)Gal(b1-4)GlcNAc(b1-2)[Neu5Ac(a2-6)Gal(b1-4)GlcNAc(b1-4)]Man(a1-3)[GlcNAc(b1-4)][Neu5Ac(a2-6)Gal(b1-4)GlcNAc(b1-2)[Neu5Ac(a2-6)Gal(b1-4)GlcNAc(b1-6)]Man(a1-6)]Man(b1-4)GlcNAc(b1-4)GlcNAc
# Summary of the method: as §1
# [18] = molecular target: Neu5Ac(a2-6)Gal(b1-4)GlcNAc(b1-3)[Neu5Ac(a2-6)Gal(b1-4)GlcNAc(b1-6)]GalNAc
# Summary of the method: as §1
# [19] = molecular target: Neu5Ac(a2-6)Gal(b1-4)GlcNAc6S
# Summary of the method: as §1
# [20] = molecular target: Neu5Ac(a2-6)GlcNAc(b1-4)GlcNAc(b1-4)GlcNAc
# Summary of the method: as §1
# [21] = molecular target: Neu5Ac(a2-8)Neu5Ac(a2-3)Gal(b1-3)GalNAc(b1-4)[Neu5Ac(a2-8)Neu5Ac(a2-3)]Gal(b1-4)Glc
# Summary of the method: as §1
# Neu5Gc(a2-6)GalNAc = molecular target: Neu5Gc(a2-6)GalNAc
# Summary of the method: as §1
binder,measurement,setting,value
B1,glycan array binding signal (z-score),[1],4.39
same,glycan array binding signal (z-score),GalNAc(b1-3)GlcNAc,-0.221
same,glycan array binding signal (z-score),GalNAc(b1-4)GlcNAc,7.2
same,glycan array binding signal (z-score),[2],-0.306
same,glycan array binding signal (z-score),[3],-0.156
same,glycan array binding signal (z-score),[4],-0.626
same,glycan array binding signal (z-score),[5],0.582
same,glycan array binding signal (z-score),[6],2.99
same,glycan array binding signal (z-score),[7],0.405
same,glycan array binding signal (z-score),GlcNAc(b1-4)GlcNAc,-0.216
same,glycan array binding signal (z-score),[8],4.7
same,glycan array binding signal (z-score),[9],-0.581
same,glycan array binding signal (z-score),[10],-0.555
same,glycan array binding signal (z-score),[11],-0.329
same,glycan array binding signal (z-score),[12],-0.18
same,glycan array binding signal (z-score),[13],-0.475
same,glycan array binding signal (z-score),Neu5Ac(a2-6)Gal(b1-4)Glc,-0.637
same,glycan array binding signal (z-score),[14],-0.363
same,glycan array binding signal (z-score),[15],-0.052
same,glycan array binding signal (z-score),[16],0.316
same,glycan array binding signal (z-score),[17],-0.4
same,glycan array binding signal (z-score),[18],-0.424
same,glycan array binding signal (z-score),[19],-0.322
same,glycan array binding signal (z-score),[20],-0.481
same,glycan array binding signal (z-score),[21],5.08
same,glycan array binding signal (z-score),Neu5Gc(a2-6)GalNAc,-0.493

# From the supplement of paper PMC8728848
